Measurements from the supplement of paper PMC4166925.
± gives the standard deviation of the averaged measurements. In all, about 33,000 sequences were measured (“E-score (dimensionless, -0.5 to 0.5)”: median about -0.046, highest 2% from about 0.36 on). The full list was thinned out, with the highest values kept by preference.

Tested on: T1, SpTbr T-box DNA-binding domain (GST fusion)
T1 sequence: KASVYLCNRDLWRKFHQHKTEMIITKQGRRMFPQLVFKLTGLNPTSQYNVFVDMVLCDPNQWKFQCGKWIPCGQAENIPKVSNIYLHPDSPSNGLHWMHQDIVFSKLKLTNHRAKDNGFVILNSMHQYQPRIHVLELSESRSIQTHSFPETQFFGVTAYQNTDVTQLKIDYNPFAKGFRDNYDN
Experiment: PBM E-score of 8-mer (E-score (dimensionless, -0.5 to 0.5)); Tbr is Tbrain of the sea star Patiria miniata (Pm) or the sea urchin Strongylocentrotus purpuratus (Sp); higher = stronger binding preference
Settings: the construct has about 5 more residues each side
Experimental: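 Universal protein-binding microarray (Agilent AMADID 016060, 60-bp probes with a 35-bp variable region) incubated with 200 nM GST-fused Strongylocentrotus purpuratus Tbr T-box DNA-binding domain (residues 362-554) in PBS pH 7.5. Scored for every ungapped 8-mer (given with its reverse complement) as E-score (range -0.5 to 0.5; >0.45 counts as bound) and Z-score of median probe intensity. Two replicate arrays (datasets 1 and 2).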
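Also: protein at 200 nM in PBS on universal double-stranded arrays.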

| Sequence | PBM E-score of 8-mer |
| --- | --- |
| ACCTAGAA | -0.0152 ± 0.079 |
| GGCGCGAC | 0.369 ± 0.017 |
| AACTATAT | -0.0107 ± 0.13 |
| GTTTGACA | 0.332 ± 0.036 |
| CACCACAC | 0.3556 ± 0.0015 |
| AGTGCGTA | 0.0849 ± 0.013 |
| AGTGTGGA | 0.373 ± 0.035 |
| TACTTGGA | -0.311 ± 0.035 |
| CTGTGGGA | 0.105 ± 0.057 |
| CTCACCGC | 0.0406 ± 0.0049 |
| GTGGAAAA | 0.125 ± 0.036 |
| ACACTCTA | 0.325 ± 0.017 |
| ACACCCTC | 0.402 ± 0.016 |
| AAGGTGTA | 0.394 ± 0.023 |
| AATGTCAG | 0.0267 ± 0.006 |
| GAGTGAGA | 0.346 ± 0.023 |
| ATACTTGC | 0.0754 ± 0.026 |
| CGATCACA | 0.396 ± 0.0068 |
| CGTGCACG | 0.00996 ± 0.044 |
| CGTTGTGA | 0.162 ± 0.028 |
| ACACCATC | 0.3674 ± 0.0022 |
| CCACGGGC | -0.227 ± 0.019 |
| CGGCGTCA | 0.223 ± 0.02 |
| AGGGGTGG | 0.147 ± 0.069 |
| TCGTGTCA | 0.294 ± 0.0086 |

| Sequence | PBM E-score of 8-mer |
| --- | --- |
| CAGTGTCA | 0.3068 ± 0.002 |
| CGTGTTAC | 0.308 ± 0.0063 |
| CTCGCACA | 0.37 ± 0.016 |
| CATCGATA | -0.00022 ± 0.06 |
| GTTCACGA | 0.275 ± 0.0011 |
| AAAGGTGT | 0.469 ± 0.0063 |
| GCAGAGAA | -0.328 ± 0.0058 |
| GATGACAC | 0.402 ± 0.0092 |
| AAGTGCGG | 0.273 ± 0.027 |
| ACGAAAGA | -0.0823 ± 0.0021 |
| CCCCTACG | -0.185 ± 0.019 |
| CGCGCCTC | 0.365 ± 0.039 |
| GATAGCCC | -0.217 ± 0.0042 |
| CGTGCTCA | -0.0222 ± 0.013 |
| CACCTGCG | 0.425 ± 0.0075 |
| CGCACCAA | 0.2705 ± 0.0014 |
| CAAAGGTA | -0.0771 ± 0.04 |
| CTGACACC | 0.4611 ± 0.0014 |
| GCGGTGTA | -0.122 ± 0.012 |
| CCCAGAAA | -0.216 ± 0.045 |
| CAGCCTCC | -0.239 ± 0.021 |
| GACGGGCA | -0.2934 ± 0.0011 |
| CGCTTCAC | 0.235 ± 0.042 |
| GCATAGAA | -0.126 ± 0.09 |
| AGTAATCG | 0.087 ± 0.023 |

| Sequence | PBM E-score of 8-mer |
| --- | --- |
| GCCCCATA | -0.112 ± 0.064 |
| CGGCGTGA | 0.33 ± 0.047 |
| ATTCCCAA | -0.227 ± 0.012 |
| GGTTCGCA | 0.378 ± 0.0054 |
| AGGGACGA | 0.053 ± 0.072 |
| CGGTGTGC | 0.0403 ± 0.015 |
| GGGCGTAA | 0.131 ± 0.047 |
| AAACTTCG | -0.00264 ± 0.024 |
| GGTGCCTA | 0.0923 ± 0.1 |
| AGGTGGAA | 0.0503 ± 0.028 |
| GATCTCAC | 0.371 ± 0.02 |
| GTGTGTAA | 0.27 ± 0.0036 |
| AAGACGAT | -0.0524 ± 0.029 |
| GGTCACAC | 0.46 ± 0.013 |
| GACTGTCA | 0.144 ± 0.037 |
| AATCGCAG | 0.0391 ± 0.046 |
| AACGAGCG | 0.0213 ± 0.0072 |
| TGTGCCAA | 0.364 ± 0.021 |
| ATGTGTCC | 0.144 ± 0.014 |
| ACAACACC | 0.424 ± 0.011 |
| CACCTTCG | 0.396 ± 0.017 |
| AAAAGTGA | 0.169 ± 0.069 |
| GATCACAA | 0.251 ± 0.0097 |
| GACCTCCC | -0.159 ± 0.12 |
| GGGTGACC | -0.0352 ± 0.046 |

| Sequence | PBM E-score of 8-mer |
| --- | --- |
| AAGTGTAT | 0.0229 ± 0.032 |
| AATGCGAA | 0.0358 ± 0.024 |
| ATATAGTC | -0.0444 ± 0.027 |
| CCGAACGC | -0.0118 ± 0.08 |
| GCTAGCAC | 0.2678 ± 0.0018 |
| CGCGACAC | 0.35396 ± 0.00035 |
| AACGGGAT | -0.0959 ± 0.041 |
| GACATTGC | 0.0656 ± 0.018 |
| GACCTTCC | -0.00679 ± 0.036 |
| CTGAACAC | -0.0318 ± 0.035 |
| AGTAGGTA | -0.00286 ± 0.076 |
| CTCACCGA | 0.0544 ± 0.017 |
| GTGTGGGA | 0.387 ± 0.038 |
| ACTCACAC | 0.469 ± 0.0082 |
| GACCTCTC | -0.153 ± 0.016 |
| AGCATGGA | -0.0258 ± 0.071 |
| CACTAGCG | 0.139 ± 0.072 |
| GTGACACA | 0.403 ± 0.0044 |
| ACGAAGCC | -0.00822 ± 0.065 |
| ACAATAGA | -0.149 ± 0.042 |
| CAGCTCGG | -0.132 ± 0.057 |
| CAGTGCTC | 0.0319 ± 0.0026 |
| GGCGTCAC | 0.373 ± 0.024 |
| CCTTCACA | 0.404 ± 0.0071 |
| AGACCTTG | -0.19 ± 0.022 |

| Sequence | PBM E-score of 8-mer |
| --- | --- |
| AGTCCAGG | -0.396 ± 0.039 |
| GACACCTA | 0.4778 ± 0.0018 |
| GCGTCAAC | 0.3857 ± 0.0035 |
| GGGCGTTA | 0.2697 ± 0.0022 |
| AGGTGGTG | 0.34049 ± 0.00016 |
| GGGGAGCA | -0.25 ± 0.0084 |
| CAAGGATA | -0.175 ± 0.043 |
| AAGTTTCT | 0.0712 ± 0.037 |
| GACCTCGA | -0.0589 ± 0.014 |
| GGTGTCTA | 0.292 ± 0.0045 |
| ATTCACTC | 0.115 ± 0.056 |
| CCCGAGGG | -0.341 ± 0.026 |
| GTGTCATA | 0.404 ± 0.022 |
| GCCTCCGA | -0.0614 ± 0.071 |
| GTATGCAC | 0.0616 ± 0.043 |
| AGGGACTA | -0.1367 ± 0.00023 |
| GAGGTGCA | 0.338 ± 0.032 |
| ATTACGCG | 0.19 ± 0.028 |
| AGATCACA | 0.342 ± 0.02 |
| ATCGACAC | 0.389 ± 0.013 |
| CGTGCGAC | 0.238 ± 0.029 |
| TCTGAGAA | -0.238 ± 0.12 |
| GCCACTTA | 0.244 ± 0.011 |
| AGGATGAT | -0.095 ± 0.066 |
| CGCTGTAC | -0.164 ± 0.046 |

| Sequence | PBM E-score of 8-mer |
| --- | --- |
| AGTGCCCC | -0.185 ± 0.025 |
| ACTCTTTC | 0.0551 ± 0.015 |
| AAGGTGCT | 0.4354 ± 0.0022 |
| ACTGCGAA | 0.332 ± 0.018 |
| GTCCACAA | 0.153 ± 0.039 |
| ACACCTTG | 0.4831 ± 0.0013 |
| CGAGATCG | 0.175 ± 0.058 |
| CAGTGTTC | 0.0165 ± 0.024 |
| AACTAGGC | -0.0665 ± 0.022 |
| CTGTCAAC | 0.35 ± 0.023 |
| CGCTTGAC | 0.136 ± 0.0033 |
| ACTCTCCG | -0.0225 ± 0.053 |
| ATGTGTGC | 0.299 ± 0.0091 |
| CACCCCTA | 0.212 ± 0.022 |
| GCAATACA | -0.0823 ± 0.031 |
| AGGTGTAG | 0.3922 ± 0.0034 |
| AAGGTGAG | 0.445 ± 0.014 |
| GAACACTA | 0.013 ± 0.018 |
| GAGTATGA | -0.047 ± 0.066 |
| ACCTGTGA | 0.3985 ± 0.0028 |
| ACTTTTGA | -0.0941 ± 0.084 |
| CGAGGGTA | -0.211 ± 0.033 |
| CTACCGTC | -0.191 ± 0.04 |
| ACTCGCTC | -0.0581 ± 0.083 |
| GTCACCCA | 0.203 ± 0.0083 |

| Sequence | PBM E-score of 8-mer |
| --- | --- |
| AAGGTACG | -0.0434 ± 0.066 |
| AGTGTCGA | 0.405 ± 0.0049 |
| GGAGCAAC | 0.0231 ± 0.049 |
| CTTCTGCA | 0.00227 ± 0.035 |
| AACACTCC | 0.283 ± 0.039 |
| GCTCTGTA | -0.199 ± 0.025 |
| AGTAGGTC | -0.0701 ± 0.038 |
| ACAGCTCC | 0.157 ± 0.0081 |
| GGTTCACA | 0.3973 ± 0.0018 |
| CTAGGTGC | 0.3603 ± 0.003 |
| ACACTCAG | 0.232 ± 0.042 |
| CTGTACCA | -0.0774 ± 0.055 |
| CTGCGACA | 0.198 ± 0.036 |
| CCCTTGCG | -0.0683 ± 0.034 |
| GATCGCGC | 0.352 ± 0.025 |
| CATGACAC | 0.3587 ± 0.0021 |
| CCCACTCG | 0.05 ± 0.13 |
| AACCTAGG | -0.0376 ± 0.091 |
| CAGAGGAG | -0.063 ± 0.011 |
| AACACGAT | 0.291 ± 0.022 |
| GACTTATA | 0.0117 ± 0.031 |
| ACAAGGTC | 0.202 ± 0.026 |
| CGTGTCGA | 0.264 ± 0.013 |
